Source: PubChem (National Center for Advancing Translational Sciences (NCATS))
D1 PAM = Potentiators of Human D1 Dopamine Receptor: qHTS; HEK293 TREx D1 cells, calcium flux, dopamine EC20 potentiation; potentiation, % at 10 µM; D(1A) dopamine receptor (Homo sapiens), P21728; AID 504651, 2011; 360,000 tested, 0.036% active; in the data active = potentiation above about 30%
Target sequence (P21728 whole entry, looked up): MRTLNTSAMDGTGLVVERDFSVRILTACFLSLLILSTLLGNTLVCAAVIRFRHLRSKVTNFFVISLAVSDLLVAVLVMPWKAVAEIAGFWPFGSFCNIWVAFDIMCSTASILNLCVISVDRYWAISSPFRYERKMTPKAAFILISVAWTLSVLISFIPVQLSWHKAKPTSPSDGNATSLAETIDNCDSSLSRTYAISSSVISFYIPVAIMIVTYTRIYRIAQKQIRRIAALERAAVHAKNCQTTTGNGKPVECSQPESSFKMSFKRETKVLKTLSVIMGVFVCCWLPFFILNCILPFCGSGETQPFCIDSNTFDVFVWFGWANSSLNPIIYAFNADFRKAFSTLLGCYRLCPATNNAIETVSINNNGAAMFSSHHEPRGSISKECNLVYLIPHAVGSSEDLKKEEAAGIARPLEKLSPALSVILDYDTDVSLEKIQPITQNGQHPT
D1 antag = Antagonist of Human D 1 Dopamine Receptor: qHTS | D(1A) dopamine receptor (Homo sapiens), P21728 | HEK293 TREx D1 cells, calcium flux, dopamine EC80; hits give low values | activity change, negative = inhibition, % at 10 µM | 360,000 tested, 3.2% active | AID 504652, 2011; in the data active = activity change below about -30%
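Tetracycline-induced HEK293 Trex D1 cells, force-coupled to calcium, dye-loaded; compounds added and read 180 s, then EC80 dopamine added and calcium flux tracked kinetically another 180 s.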
TRHR agonist = qHTS for Small Molecule Agonists and Allosteric Enhancers of Human TRH Receptor: Primary Screen for Agonists; 360,000 tested, 0.18% active; activation, % at 2 µM; TRHR cells, calcium flux fluo-8, FDSS agonist mode
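Steps: seed TRHR cells overnight; add fluo-8 no-wash Ca dye, RT 30 min–1.5 h; record 10 s baseline; pin-transfer compounds; monitor fluorescence 1 cycle/s for the agonist window. Calcium increases flag candidate agonists.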
TRHR enhancer = qHTS for Small Molecule Agonists and Allosteric Enhancers of Human TRH Receptor: Primary Screen for Enhancers; enhancement, % at 2 µM; Thyrotropin-releasing hormone receptor (Homo sapiens), P34981; 360,000 tested, 0.66% active; AID 493056, 2011; TRHR cells, fluo-8 calcium fluorescence, EC20 TRH enhancement; in the data active = enhancement above about 30%
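Enhancer read-out: after compound pinning and an initial kinetic agonist-mode read, an EC20 of TRH (10 nM final) was injected and fluo-8 calcium signal (Ex 480/Em 530) followed at 1 s/cycle for 100 cycles in TRHR-expressing cells.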
D1 agonist = Allosteric Agonists of the Human D1 Dopamine Receptor: qHTS; D(1A) dopamine receptor (Homo sapiens), P21728; HEK293 T-REx D1 cells, calcium flux, agonist mode; activation, % at 2 µM; 360,000 tested, 1% active; AID 504660, 2011
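Inducible HEK293 T-REx D1 cells, force-coupled to calcium signalling, were plated at 4000 cells/well with tetracycline and held overnight at 30 C. After no-wash calcium dye loading, compound-evoked calcium rise over 180 s flagged agonists.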
Numbers stand for hits; . = inactive; / = no result shown; ! = a repeat was not active. The list is not random: actives were taken first. Their share in the collection is about 4.7%. Rule as the data show it, unless noted: active = activation above about 30%; inactive = the rest.

SMILES	D1 PAM	D1 antag	TRHR agonist	TRHR enhancer	D1 agonist
C=C(C)c1cccc(C(C)(C)NC(=O)N2CCN(c3ccc(OC)cc3)CC2)c1	.	-37	.	.	.
O=C(CSc1nc2c(c(=O)[nH]1)CCC2)Nc1cc(C(F)(F)F)ccc1Cl	.	.	.	.	.
CCc1ccc(/C(C)=N/NC(=O)CNC(=O)/C=C/c2ccccc2OC)cc1	.	.	.	.	.
CCN(c1ccccc1)S(=O)(=O)c1ccc(Cl)c(NC(=O)COC(=O)c2ccc(O)cc2)c1	.	.	.	.	.
CC(C)CN(C(=O)CCNC(=O)c1ccc(Cl)cc1)c1c(N)n(CC(C)C)c(=O)[nH]c1=O	.	.	.	.	.
CCOc1ccc(C(=O)NCc2nc(-c3ccc(Cl)cc3)no2)cc1OCC	.	.	.	.	.
Cc1cc(C)cc(N2CCCn3c2nc2c3c(=O)n(CC(=O)OCc3ccccc3)c(=O)n2C)c1	.	.	.	.	.
COc1ccc(NS(=O)(=O)c2cccc(NC(=O)c3ccccn3)c2)cc1	.	.	.	.	.
CCCN(CCC)CCNC(=O)C1CCN(c2nc3ccc(CC)cc3s2)CC1	.	-30	.	.	90
Cc1ccc(C)c(NC(=O)c2nnn(Cc3ccc(F)cc3Cl)c2N)c1	.	-32	.	.	79
COc1ccc(N2CCN(CCCNC(=O)c3ccc4nc(N5CCCCC5)sc4c3)CC2)cc1	.	-57	.	.	.
COC(=O)c1cc(=O)n(CCc2ccccc2)c(=Nc2ccc(F)cc2)s1	.	.	.	.	.
C/C(=N\NC(=O)c1ccco1)c1ccc(NC(=O)C(F)(F)F)cc1	.	.	.	39	.
CCc1ccc(NS(=O)(=O)c2cc(OC)ccc2OC)cc1	.	.	.	.	.
CCOC(=O)c1ccc(-c2ccc(/C=C(\C#N)C(=O)Nc3c(C)cccc3Cl)o2)cc1	.	.	.	.	.
CC1=C(C(=O)N2CCOCC2)C(c2ccc(Br)cc2)NC(=S)N1c1ccccc1 (stereo unspecified)	.	-42	.	.	.
COc1ccccc1OCC(=O)Nc1ccc(S(=O)(=O)N2CCOCC2)cc1	.	.	.	.	.
CCOc1ccc(CC(=O)Nc2cccc(-c3ccc4nnc(C)n4n3)c2)cc1	.	-31.8	.	.	.
O=[N+]([O-])c1cccnc1N1CCN(c2ccc(F)cc2)CC1	.	.	.	36.8	.
CCOc1ccc(NS(=O)(=O)c2ccc3c(c2)N(C(C)=O)CC3)cc1	.	-32.1	.	.	.
CCOC(=O)/C(C(=Nc1ccccc1)Nc1ccccc1)=C(\C)O	.	.	.	.	.
COc1ccc(OCc2cc(C(=O)NCc3nc(C)cs3)no2)c(Cl)c1	.	-35.1	.	.	.
COc1ccc(C(=O)C2CCN(C(=O)c3ccc(F)cc3)CC2)cc1	.	.	.	.	.
COc1ccc(N2CC(NC(=O)CCc3ccccc3)CC2=O)cc1OC (stereo unspecified)	.	/	.	.	.
O=C1Nc2ccccc2C1Cc1ccccc1 (stereo unspecified)	.	.	.	.	.
SMILES	D1 PAM	D1 antag	TRHR agonist	TRHR enhancer	D1 agonist
CCc1ccc2nc(N(CCN(CC)CC)C(=O)c3cccs3)sc2c1	.	.	.	.	.
O=C(CCNC(=O)c1ccc([N+](=O)[O-])cc1)Nc1ccc(F)cc1	.	-38.9	.	.	.
COc1cccc(-n2nc(C(=O)O)c3ccccc3c2=O)c1	.	.	.	.	.
CN(C)c1ccc(/C=C2\SC(N3CCCCC3)=NC2=O)cc1	.	.	.	.	36.7
CCS(=O)(=O)N1CCC2(CC1)OCCN2S(=O)(=O)c1ccc(C)cc1	.	.	.	.	.
CCOc1ccc(C2CC(=O)c3c([nH]c(C(=O)OC4CCCCCC4)c3C)C2)cc1 (stereo unspecified)	.	.	.	.	.
CC(Oc1ccccc1)C(=O)Nc1cccc(-c2nc3ccccc3[nH]2)c1 (stereo unspecified)	.	-40.3	.	.	.
CCOc1ccc(-c2oc3ccc(C)cc3c(=O)c2O)cc1	.	.	.	.	37
Cc1ccn2c(Nc3c(C)cccc3C)c(-c3ccsc3)nc2c1	.	.	.	.	.
O=C1CS(=O)(=O)C2(C(=O)N(Cc3ccccc3Cl)c3ccccc32)N1c1ccc(F)cc1 (stereo unspecified)	.	.	.	.	.
COCc1cc(CN2CCCC(C(=O)Nc3ccc(-c4ccco4)cc3)C2)ccc1OC (stereo unspecified)	.	-30	.	.	.
CC[n+]1ccc2cc(OC)c(OC)cc2c1Cc1ccc(OC)c(OC)c1	.	-49	.	.	.
COc1ccc(NC(=O)COCc2cc(-c3ccco3)on2)cc1Cl	.	.	.	.	.
CCOc1ccc(C(=O)Nc2cc(-c3ccccc3)no2)cc1	.	.	.	.	.
CCCOc1ccc(C(=O)NC(=S)NNC(=O)c2c(-c3ccccc3)noc2C)cc1	.	.	47.9	.	207.3
O=C(COc1cc2oc(=O)c3c(c2cc1Cl)CCC3)NCc1ccncc1	.	.	.	36	.
Cc1nn(C)c(C)c1S(=O)(=O)N(CC(=O)NCCCN1CCC(C)CC1)c1ccc(C(C)C)cc1	.	.	.	.	.
Cc1nc(NC(=O)C2CC2)sc1C(=O)Nc1ccccc1	.	-37.8	.	.	.
COc1ccccc1NS(=O)(=O)c1ccc(Cl)c(NC(=S)NC(=O)C2CCCC2)c1	.	.	.	.	.
Cc1cnc(C(=O)OCC(=O)c2ccc(F)c(F)c2)cn1	.	.	.	.	.
C/C(CC(=O)Nc1ccc(C)c(Cl)c1)=N\NC(=O)c1cccc(O)c1	.	.	.	31.6	.
O=C(NCCc1ccccc1)c1ccc2c(c1)nc1n2CCOC1	.	.	.	.	.
O=C(OCc1ccccc1Cl)c1ccc(-c2nnn(Cc3ccccc3Cl)n2)cc1	.	.	.	.	.
CCn1nc(-c2ccccc2)c2nc3ccccc3nc21	.	.	.	.	98
CCOc1ccc(NC(=O)Cn2cnc3nc4c(cc3c2=O)CCCC4)cc1	.	.	.	.	.
COc1ccccc1CNS(=O)(=O)c1cc2c3c(c1)CCN3C(=O)CC2	.	.	.	30.2!	.
Cc1noc(C(=O)Nc2c(C)nn(Cc3ccccc3)c2C)c1Cl	.	-51	.	.	.
O=C(CSc1nnc(CNC(=O)c2c(F)cccc2Cl)o1)Nc1ccc2c(c1)OCO2	.	.	.	.	.
